Source: PubChem BioAssay AID504617 (Sanford-Burnham Center for Chemical Genomics, 2011)
This is one part of the list. A number with no mark means an inactive call. The source made the active and inactive calls.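 How the source made its calls: active means mean activity change at or below -40%, meaning activation of 40% or more, at 20 µM; inactive means the rest.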

target: Apoptotic protease-activating factor 1 (Homo sapiens) (UniProt O14727); test: enhancers of apoptosome-driven caspase-3 activity – biochemical, fluorescence, DEVD-Rh110, 20 µM, confirmation (AID 504617); conditions: reconstituted apoptosome caspase-3 activity, at 20 µM, stronger effect = lower value
Sequence (O14727 whole entry, looked up): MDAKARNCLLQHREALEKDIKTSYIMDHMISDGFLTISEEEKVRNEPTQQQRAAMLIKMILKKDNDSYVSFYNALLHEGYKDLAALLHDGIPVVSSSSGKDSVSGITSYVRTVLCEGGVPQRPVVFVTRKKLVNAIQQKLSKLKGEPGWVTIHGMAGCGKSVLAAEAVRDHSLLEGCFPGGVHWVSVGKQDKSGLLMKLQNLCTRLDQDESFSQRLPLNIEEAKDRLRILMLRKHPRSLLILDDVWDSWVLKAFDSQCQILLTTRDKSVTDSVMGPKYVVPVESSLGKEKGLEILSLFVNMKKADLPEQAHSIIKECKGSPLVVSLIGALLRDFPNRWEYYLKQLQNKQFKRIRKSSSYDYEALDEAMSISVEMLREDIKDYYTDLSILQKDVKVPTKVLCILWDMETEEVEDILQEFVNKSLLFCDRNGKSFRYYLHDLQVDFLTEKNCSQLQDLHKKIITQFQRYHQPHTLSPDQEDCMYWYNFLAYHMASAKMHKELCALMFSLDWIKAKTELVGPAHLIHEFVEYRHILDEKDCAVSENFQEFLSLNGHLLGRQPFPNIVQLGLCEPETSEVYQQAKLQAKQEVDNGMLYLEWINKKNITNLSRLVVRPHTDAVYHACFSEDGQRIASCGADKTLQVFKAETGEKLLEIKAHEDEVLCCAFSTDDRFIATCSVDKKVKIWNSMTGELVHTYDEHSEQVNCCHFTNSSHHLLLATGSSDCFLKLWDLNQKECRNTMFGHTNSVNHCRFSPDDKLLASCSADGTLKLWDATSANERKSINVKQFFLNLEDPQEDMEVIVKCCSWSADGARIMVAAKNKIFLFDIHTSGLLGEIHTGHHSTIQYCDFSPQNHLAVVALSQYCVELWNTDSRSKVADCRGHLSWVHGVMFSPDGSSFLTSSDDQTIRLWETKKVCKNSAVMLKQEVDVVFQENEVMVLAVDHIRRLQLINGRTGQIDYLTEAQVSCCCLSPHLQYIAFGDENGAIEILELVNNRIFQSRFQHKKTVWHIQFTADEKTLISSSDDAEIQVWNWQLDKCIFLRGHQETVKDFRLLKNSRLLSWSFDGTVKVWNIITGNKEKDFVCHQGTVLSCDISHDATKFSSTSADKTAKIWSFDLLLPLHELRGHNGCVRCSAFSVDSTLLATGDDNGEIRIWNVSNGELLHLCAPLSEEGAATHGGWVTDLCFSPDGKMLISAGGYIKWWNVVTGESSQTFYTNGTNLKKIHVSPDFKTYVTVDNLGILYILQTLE

Which activity change, negative = activation does the source give for `COc1cc(C(=O)NCc2nnc(SCC(=O)Nc3nc4ccc(C)cc4s3)o2)cc(OC)c1OC` here?
Its activity change, negative = activation is 8.22%.

Which activity change, negative = activation does the source give for `C=CC1=C(C(=O)O)N2C(=O)[C@@H](NC(=O)/C(=N\OCC(=O)O)c3csc(N)n3)[C@H]2SC1` here?
The activity change, negative = activation was -114% (active).

How did the activity change, negative = activation turn out when `O=C(CCc1ccccc1)NNC(=O)c1ccc(Br)cc1` was run?
Its activity change, negative = activation is 5.47%.

How did the activity change, negative = activation turn out when `COC(=O)C(C)N(C#N)c1nc(C)nc(C)n1` (configuration not stated) was run?
Its activity change, negative = activation is 10.4%.

Which activity change, negative = activation does the source give for `COc1ccc(S(=O)(=O)N2CCCCC2)cc1NC(=O)c1cc([N+](=O)[O-])ccc1N1CCOCC1` here?
Its activity change, negative = activation is 13.5%.

Which activity change, negative = activation does the source give for `Cc1ccc(S(=O)(=O)c2c(N)n(C)c3nc4ccccc4nc23)cc1` here?
Its activity change, negative = activation is 18.5%.

For `CN(C)S(=O)(=O)c1ccc(C(=O)NCCN=C2NS(=O)(=O)c3ccccc32)cc1`, which activity change, negative = activation is on record?
The activity change, negative = activation was 4.07%.

Which activity change, negative = activation does the source give for `COc1ccc(C2c3ccc(O)cc3Oc3ncn(CCCO)c(=N)c32)cc1OC` (configuration not stated) here?
Its activity change, negative = activation is 0.56%.

`Cc1ccc(Nc2nc(CSc3nnc(-c4ccncc4)n3-c3ccccc3C)cs2)cc1` was tested. Which activity change, negative = activation did it give?
Its activity change, negative = activation is 26.5%.

Which activity change, negative = activation does the source give for `CC(C)OCCCNC(=S)N1CCC(C(=O)c2ccc3c(c2)OCCO3)CC1` here?
Its activity change, negative = activation is 17.5%.

Which activity change, negative = activation does the source give for `C=C(C)C(=O)Nc1cccc(C2=NOC3(C2)C[C@H](C(N)=O)N(C(=O)C(c2ccccc2)c2ccccc2)C3)c1` (some centres not stated) here?
The activity change, negative = activation was -78.6% (active).

For `CC(C)N1CCC(NC(=O)Nc2ccccc2)CC1`, which activity change, negative = activation is on record?
The activity change, negative = activation was 9.51%.

How did the activity change, negative = activation turn out when `C=CCNC(=O)c1ccc(C)c(Br)c1` was run?
Its activity change, negative = activation is 5.25%.

For `O=c1[nH]c2c(c(=O)n1Cc1ccccc1)CCC2`, which activity change, negative = activation is on record?
The activity change, negative = activation was 11%.

For `CCOCCc1c(O)nc(SCC(=O)NCc2ccco2)[nH]c1=O`, which activity change, negative = activation is on record?
The activity change, negative = activation was 7%.

`Cc1nn(CC(=O)Nc2ccc(C#N)cc2)c(C)c1[N+](=O)[O-]` was tested. Which activity change, negative = activation did it give?
Its activity change, negative = activation is -10.5%.

How did the activity change, negative = activation turn out when `CCCC(=O)Nc1nc2ccc(NC(=O)c3c(F)c(F)c(OC)c(F)c3F)cc2s1` was run?
Its activity change, negative = activation is 9.11%.

How did the activity change, negative = activation turn out when `COc1cccc(C(=O)Nc2ccc(N3CCCC3)cc2)c1` was run?
Its activity change, negative = activation is 7.29%.

With `COc1ccccc1OCC(=O)Nc1c2c(nn1-c1ccc(F)cc1)CS(=O)(=O)C2` as the compound, how does the activity change, negative = activation read?
Its activity change, negative = activation is 9.31%.

`COc1ccc(OCCCC(=O)NCCc2ccccc2)cc1` was tested. Which activity change, negative = activation did it give?
The activity change, negative = activation was 4.66%.

Which activity change, negative = activation does the source give for `COc1cc(C2C(C#N)=C(N)Oc3n[nH]c(-c4ccccn4)c32)cc(OC)c1OC` (configuration not stated) here?
Its activity change, negative = activation is 16.8%.

For `Cc1cc(NC(=O)c2cccc(N3C(=O)CCC3=O)c2)no1`, which activity change, negative = activation is on record?
The activity change, negative = activation was 4.77%.
